# Measured values from PubChem BioAssay AID488969 (Vanderbilt High Throughput Screening Facility, 2010).
# Whole data set: some 110,000 compounds, median “z-score” near -0.1, cut for the highest 2% near 2. The sample holds the highest values, similar compounds and a random draw of the others, so the mix is not that of the screen. Activity calls are given as the source filed them.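 How the source made its calls: active means z-score in the third read window above 3 or below -3; inactive means the rest.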
# Target: Metabotropic glutamate receptor 8 (Rattus norvegicus) (UniProt P70579)
# Sequence (P70579 whole entry, looked up): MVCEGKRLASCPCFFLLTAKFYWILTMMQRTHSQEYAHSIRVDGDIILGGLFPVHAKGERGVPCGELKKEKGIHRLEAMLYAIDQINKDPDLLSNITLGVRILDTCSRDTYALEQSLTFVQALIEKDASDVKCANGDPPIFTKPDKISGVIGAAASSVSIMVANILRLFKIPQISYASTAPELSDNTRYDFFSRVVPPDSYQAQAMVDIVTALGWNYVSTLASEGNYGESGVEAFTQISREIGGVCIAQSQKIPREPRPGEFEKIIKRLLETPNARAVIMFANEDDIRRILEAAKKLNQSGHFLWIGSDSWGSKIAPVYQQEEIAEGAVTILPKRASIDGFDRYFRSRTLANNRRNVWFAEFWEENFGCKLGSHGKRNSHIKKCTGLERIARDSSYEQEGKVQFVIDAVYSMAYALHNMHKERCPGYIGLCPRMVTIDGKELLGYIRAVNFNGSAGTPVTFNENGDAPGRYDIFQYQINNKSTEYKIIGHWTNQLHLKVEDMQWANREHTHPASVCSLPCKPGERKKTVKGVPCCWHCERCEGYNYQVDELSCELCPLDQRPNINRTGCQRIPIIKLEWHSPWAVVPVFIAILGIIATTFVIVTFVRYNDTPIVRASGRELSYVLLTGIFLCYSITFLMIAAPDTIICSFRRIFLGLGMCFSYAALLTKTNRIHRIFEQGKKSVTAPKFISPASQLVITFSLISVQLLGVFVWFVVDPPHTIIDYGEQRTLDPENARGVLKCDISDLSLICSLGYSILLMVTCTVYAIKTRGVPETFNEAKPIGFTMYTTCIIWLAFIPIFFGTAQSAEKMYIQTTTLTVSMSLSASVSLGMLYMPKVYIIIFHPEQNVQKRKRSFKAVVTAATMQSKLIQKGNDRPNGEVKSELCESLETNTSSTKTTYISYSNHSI
# Test: rat mGluR8 modulators via GIRK flux, primary screen, cell-based, thallium flux, HTS (AID 488969)
# Conditions: HEK293 rat mGluR8, GIRK (G protein-gated inwardly rectifying potassium channel) thallium flux, FluoZin2; at 10 µM; stronger effect = higher value; submaximal glutamate (EC20) added with thallium
row,Structure (SMILES),z-score
1,CCc1nc(N2CCN(S(=O)(=O)c3ccc(Br)cc3)CC2)c2c(C)c(C)sc2n1,-0.0531
2,COC(=O)c1cnn(-c2cc(Oc3cccc(C)c3)ncn2)c1N,0.309
3,N#Cc1nc(-c2ccccc2)oc1NCC1CCCO1 (centres undefined),-0.084
4,COc1cc(OC)cc(-c2cc3nc(C)c(CCC(=O)O)c(=O)n3[nH]2)c1,0.713
5,COc1ccc(CCNC(=O)c2c(-c3ccccc3Cl)noc2C)cc1,0.099
6,CSc1ccc(CCNC(=O)CSc2ccsc2[N+](=O)[O-])cc1,-0.173
7,O=C1/C(=C\c2ccc(-c3ccccc3Cl)o2)SC(=S)N1CC1CCCO1 (centres undefined),0.755
8,NCCCCCc1nnc(SCc2ccc(Cl)c(Cl)c2)o1,0.93
9,Cc1ccc(N2C(=O)C3CC(c4ccccc4)=C4C5C=CC(C6C(=O)N(c7ccc(C)cc7)C(=O)C56)C4C3C2=O)cc1 (centres undefined),-0.0459
10,Cc1ccc2cccc(S(=O)(=O)Nc3c(C)n(C)n(-c4ccccc4)c3=O)c2n1,-0.0715
11,COc1cccc2sc(Nc3nc(-c4ccccn4)cs3)nc12,5.31 (active)
12,O=C(CSc1nc2nc3c(cc2c(=O)n1-c1ccccc1)CCCC3)Nc1ccccc1,-0.468
13,CCCCP(=O)(CCCC)CCP(=O)(c1ccccc1)c1ccccc1,-0.667
14,Cc1ccc(Cl)cc1NC1=NC(=S)N(C(C)C)C12CCCCC2,0.728
15,CSc1cccc(NC(=O)CN(c2cccc(C)c2)S(C)(=O)=O)c1,0.00929
16,COC(=O)c1cc2ccc(OC)c(OC)c2c(=O)s1,0.0942
17,O=c1c(O)c(-c2cccs2)oc2ccc(Cl)cc12,14.1 (active)
18,S=C(NCc1ccccc1)NCc1cccc(CNC(=S)NCc2ccccc2)c1,2.84
19,CC1CN(S(=O)(=O)c2cccc(C(=O)Nc3ccc4c(c3)CCC4)c2)CC(C)O1 (centres undefined),-0.053
20,COc1ccc(CS(=O)(=O)/C(Cl)=C(/Cl)C(=O)Nc2ccc(OC)nc2)cc1,-0.34
21,CCCCN(CCCC)S(=O)(=O)c1ccc(NC(=O)c2ccc([N+](=O)[O-])cc2Cl)cc1,3.01 (active)
22,COc1ccc(OC)c(CN(CCCN2CCOCC2)S(=O)(=O)c2ccc(NC(C)=O)cc2)c1,-0.129
23,Cc1nn(-c2ccccc2)c(Cl)c1C(=O)OC(C)C(=O)Nc1ccc2c(c1)OCO2 (centres undefined),-0.936

row,Structure (SMILES),z-score
1,CCOC(=O)C1C(=O)C=C(/C=C/c2ccccc2)CC1c1ccc(Cl)cc1 (centres undefined),-0.123
2,CC(C)C1Cc2c(sc3c2c(=O)n(Cc2ccccc2)c2nncn32)CO1 (centres undefined),-3.44 (active)
3,CCOC(=O)c1[nH]cnc1C(=O)Nc1ccncc1,0.161
4,O=c1c(-c2ccco2)[n+]([O-])c2ccccc2n1OCc1ccccn1,-0.153
5,CC(=O)c1cc(OC(=O)N2CCOCC2)ccc1OC(=O)N1CCOCC1,-0.376
6,CCCN1C(=O)c2cccc3c(N4CCCCC4)ccc(c23)C1=O,-0.337
7,CCOC(=O)N1CCN(c2cc(=O)n(-c3ccc(OCC)cc3)c(=O)[nH]2)CC1,-0.000123
8,O=C(NN1c2ccccc2CCc2ccccc21)c1ccccc1Br,-0.0618
9,O=C(Nc1ccc2c(c1)OCO2)N1CCN(C(=O)C2CCCO2)CC1 (centres undefined),2.05
10,COc1cc(OC)cc(C(=O)NCc2n[nH]c(=S)n2-c2ccccc2OC)c1,-0.981
11,S=C(Nc1ccc(Cl)cc1)N1CCCC1,0.113
12,CC(=O)Nc1ccc(S(=O)(=O)N(C)CC(=O)OCC(=O)Nc2cccnc2Cl)cc1,-0.172
13,CC(NC(=O)COc1ccccc1)C1COc2ccccc2O1 (centres undefined),-0.67
14,Cc1csc(SCC(=O)Nc2ncc(Cl)c(C)c2Cl)n1,0.185
15,Cc1ccc(C(C)(C)C)c(OCCCCN2CCCC2)c1,0.658
16,CCc1ccc2c(c1)C(=O)c1ccccc1C2=O,-0.389
17,O=C(Nn1cnnc1)c1ccccc1CCc1ccccc1,0.0675
18,Cc1ccccc1N=Nc1ccc(O)c2ncccc12,4.67 (active)
19,COCCNC(=O)CCCCCn1c(=S)[nH]c2ccccc2c1=O,1.77
20,CCOC(=O)C1CCCN(C(=O)CN2C(=O)COc3ccc(C(C)(C)C)cc32)C1 (centres undefined),-1.06
21,COc1ccc(C(=O)c2ccc(CC#N)s2)cc1,-0.0619
22,CCOc1cc(/C=N\NC(=O)c2ccc(NC(=O)CC)cc2)ccc1OC(=O)c1ccccc1,-0.103
23,O=C(NC(=S)Nc1cccc(NC(=O)c2ccccc2)c1)c1cccc([N+](=O)[O-])c1,-0.0765

row,Structure (SMILES),z-score
1,Cc1nc(NCCCO)c(C#N)c2c1COC(C)(C)C2,1.53
2,CCC(C)c1ccc(NC(=S)Nc2ccc(OC)cc2)cc1 (centres undefined),0.436
3,Cc1ccnc(NC(=S)NC(=O)/C=C/c2ccco2)c1,3.2 (active)
4,CCn1nnc(NC(=O)COc2ccc(C3CCCCC3)cc2)n1,2.13
5,C=CCn1c(SCC(=O)Nc2ccc3c(c2)OCO3)nc2ccccc2c1=O,0.212
6,CCOc1nc(Nc2ccc(OC)cc2)nc(OCC)n1,-1.62
7,CCN(CC)CCCn1c(=S)[nH]c2cc(OC)c(OC)cc2c1=O,-0.0622
8,C=CCc1c(C)nc(C)nc1N/N=C/c1ccccc1,-0.683
9,CCOc1ccc(C(=O)NC(=S)Nc2ccc(NC(=O)c3ccco3)c(C)c2)cc1[N+](=O)[O-],-0.187
10,CN1CCN(CC(=O)Nc2ccc(Oc3ccccc3)cc2)CC1,1.4
11,O=C(O)c1ccc(-c2nc(-c3ccccc3)c(-c3ccccc3)[nH]2)cc1,-1.56
12,CCC(Sc1ncnc2sc(C)c(C)c12)C(=O)OC (centres undefined),-0.469
13,O=[N+]([O-])c1ccccc1-c1cc(-c2ccccc2O)n[nH]1,-0.676
14,O=C(NCCCN1CCCCCC1)c1ccc2c(c1)NC(=O)C(N1CCOCC1)S2 (centres undefined),0.756
15,O=C(CSCc1ccccc1)N=Nc1c(O)[nH]c2ccccc12,6.08 (active)
16,CC(=O)c1ccc(OCC(O)CN2CCCC(C)C2)cc1 (centres undefined),-0.0491
17,O=C(Nc1ccccc1)N(C1=NCCCCS1)c1cccc2ccccc12,-0.463
18,CC1(C)Cc2ccccc2-c2nnc(SCC(=O)N3CCN(c4ccccc4)CC3)n21,3.2 (active)
19,Cc1ccc(Nc2nc(C)c(CCC(C)C)c(=O)[nH]2)cc1,0.22
20,Cc1cccc(OCCn2c(=S)[nH]c3ccccc32)c1,2.83
21,CCN1CCN(Cc2ccccc2NC(=O)Nc2ccc(C)cc2)CC1,0.088
22,CC(C)(C)Nc1nc(Cl)nc(NC(C)(C)C)n1,-0.0263
23,CCc1ccc(/C=C/C(=O)c2c(C)cc(C)[nH]c2=O)cc1,-0.106

row,Structure (SMILES),z-score
1,CCc1cccc(NC(=O)CN(c2ccc(OC)cc2)S(=O)(=O)c2c(C)n[nH]c2C)c1,0.317
2,O=C(NCCCN1CCCC1=O)c1ccccc1NS(=O)(=O)c1ccc(Br)cc1,-0.938
3,C=CCn1c(SCc2c(C)noc2C)nc2sc3c(c2c1=O)CCCCC3,-0.236
4,COc1ccc(OC)c(NC(=S)NCCC(c2ccccc2)c2ccccc2)c1,-0.202
5,Cc1ccc(NC(=O)CSC(N)=O)cc1Cl,5.44 (active)
6,S=c1[nH]nc(-c2ccco2)n1/N=C/c1cccc(Cl)c1Cl,5.73 (active)
7,CCCC1Cc2nc(N3CCCCC3)c(C#N)cc2CO1 (centres undefined),0.443
8,CCc1ccc2nc(N3C(=O)c4oc5ccccc5c(=O)c4C3c3ccc(OC)c(OC)c3)sc2c1 (centres undefined),-0.133
9,Cc1cc(=O)oc(C)c1C(=O)OCC(=O)c1ccc2ccccc2c1,-0.249
10,Cc1c(C(=O)NN)nc2ccccn12,-0.145
11,CC(C)OC(=O)CSc1nnc(Cc2ccccc2)n1Cc1ccco1,-0.4
12,O=[N+]([O-])c1ccc(-c2cn(-c3ccc(Cl)cc3)c(=S)[nH]2)cc1,2.83
13,C=CCc1c(C)nc(C)nc1N/N=C/c1ccccc1O,2.25
14,COc1ccc(C(C)N2CC34C=CC(O3)C(C(=O)OCC(C)C)C4C2=O)cc1 (centres undefined),5.16 (active)
15,Cc1sc2nc(SCC(=O)NCc3ccco3)n(Cc3ccccc3)c(=O)c2c1C,-0.304
16,C=CCn1c(SCC)nc2sc3c(c2c1=O)CCc1ccccc1-3,0.571
17,Fc1cccc(-n2c(-c3ccco3)nc3nc4ccccc4nc32)c1,3.05 (active)
18,S=C(NCC1CCCO1)Nc1ccc(Cl)cc1 (centres undefined),0.0149
19,Cc1cc(NC(=O)/C=C/c2ccccc2Cl)n(-c2nc3ccccc3[nH]2)n1,0.0437
20,O=C(CCCn1c(=S)[nH]c2ccccc2c1=O)N1CCCCC1,1.44
21,Cc1cc(C)nc(-n2nc(C)cc2NC(=O)CNC(C)c2ccccc2)n1 (centres undefined),0.124
22,O=C(OCCN1C(=O)c2cccc3c(N4CCOCC4)ccc(c23)C1=O)c1ccccc1Cl,-0.723
23,CCOC(=O)c1ccc(N2C(=O)C3ON(c4ccccc4)C(c4ccco4)C3C2=O)cc1 (centres undefined),-0.354

row,Structure (SMILES),z-score
1,CCc1ccc(OCCOCC(O)CNC(C)CC)cc1 (centres undefined),0.0842
2,Cn1c(=O)cc(OCCCC(=O)Nc2ccc3c(c2)OCCO3)c2ccccc21,-0.101
3,CCC(C)(C)n1nnnc1CN1CCN(c2nc3cc(OC)ccc3cc2C#N)CC1,-1.2
4,Cc1ccc(C)c(-n2[nH]c3c4c(ccc3c2=O)C(=O)c2ccccc2C4=O)c1,0.0628
5,O=C(NCc1cccs1)c1cccnc1Cl,-0.317
6,Oc1ccccc1CNc1ccc(Br)cn1,5.86 (active)
7,Cc1c(NC(=O)C(C)c2ccc(CC(C)C)cc2)c(=O)n(-c2ccccc2)n1C (centres undefined),-0.175
8,CCc1nc(SCC(=O)Nc2cc(C)on2)c2c(C)c(C)sc2n1,-0.346
9,Cn1cc(-c2nnnn2-c2ccc(Cl)cc2)c(C(F)(F)F)n1,0.131
10,Clc1ccc(-c2cc(CSc3cccc(Cl)c3)on2)cc1,-0.234
11,CCOc1ccc(C(=O)NC(Cc2ccccc2)C(=O)OC)cc1 (centres undefined),-0.262
12,O=C(CCC(=O)OCC(=O)c1cccc([N+](=O)[O-])c1)Nc1cccc(Cl)c1Cl,-0.0921
13,Cc1ccccc1CSCc1nc2ccccc2[nH]1,-0.127
14,CCOCCCn1c(SCC(=O)NC(C)C)nc2ccccc2c1=O,0.328
15,CCn1nc([N+](=O)[O-])c(C(C#N)c2nc3cc(C(F)(F)F)ccc3s2)c(Cl)c1=O (centres undefined),2.97
16,COc1ccc(N(CC(=O)Nc2nc3ccc(C)cc3s2)S(=O)(=O)c2c(C)nn(C)c2C)cc1,2.44
17,O=C(NCCCN1CCOCC1)c1ccc(CS(=O)(=O)c2ccc(Br)cc2)o1,-0.0398
18,CC(C)(C)C(=O)NC(=S)NNC(=O)c1sc2ccccc2c1Cl,13.7 (active)
19,O=C(C1CCCCC1)N1CCC(c2nc3ccccc3[nH]2)CC1,-0.166
20,CCc1c(-c2n[nH]c(=S)n2Cc2ccccc2)csc1C,2.88
21,CCCCNC(=S)NNC(=O)c1csc2c1CCC(C)C2 (centres undefined),0.319
22,CCOC(=O)C1C(=O)CC(C)(O)C(C(=O)OCC)C1c1ccc(N(CC)CC)cc1 (centres undefined),-0.205
